# In PubChem BioAssay (EPA / NIEHS):
# Inconclusive results are not listed. More than one record can exist for a structure, and the calls need not agree. Active and inactive are the calls of the source. How the source made its calls, unless noted: active means hit-call score of the fitted dose curve at least 0.9, where 1 is the maximum; inconclusive means response in the unintended direction; inactive means score below 0.9.
# What was measured:
# [1] = target: Ratio of Nucleoli Translocation and Cytoplasm, AR (gene 367) (UniProt P10275); test: UPITT_HCI_U2OS_AR_TIF2_Nucleoli_Cytoplasm_Ratio_Agonist: University of Pittsburgh U2OS Androgen Receptor-Transcriptional Intermediary Factor 2 (AR-TIF2) Agonism High Content Imaging Assay for Ratio of Nucleoli Translocation and Cytoplasm (AID 2284000);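 further: hits raise the red nucleolar to cytoplasm ratio above vehicle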
# Outline: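 Human osteosarcoma U2OS line, AR-RFP plus TIF2-GFP; compounds 0.195–50 uM final, 0.5% DMSO. Readout: nucleolar/cytoplasmic RFP ratio by HCI, positive direction vs DMSO baseline.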
# [2] = target: human Thromboxane A2 Receptor (TXA2), TBXA2R (gene 6915) (UniProt P21731); test: NVS_GPCR_hTXA2: NovaScreen (NVS) G Protein-Coupled Receptor Assay for human Thromboxane A2 Receptor (TXA2) (AID 2283282);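 further: actives reduce bound radioligand signal relative to DMSO baseline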
# Outline: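 Human platelet-derived receptor preparation incubated with test chemical and radiolabelled ligand for 1 hour, cell-free. Bound label was separated by filtration and counted; displacement relative to DMSO controls gave activity, screened at 25 uM, then titrated.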
# [3] = target: PGR (gene 5241) (UniProt P06401); test: TOX21_PR_LUC_Followup_Agonist: Tox21 HEK293 Progesterone Receptor (PR) Agonism Luciferase Follow-Up Assay (AID 2283937; active means hit-call score of the fitted dose curve at least 0.9, where 1 is the maximum; inactive means score below 0.9)
# Outline: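 Agonism scored as luciferase induction over DMSO, read by ONE-Glo after 30 min at RT. Compounds were incubated 16 h at 37C on HEK293-PR-A-luc cells (3,000/well, pre-plated 5 h) previously grown 5 days in charcoal-stripped serum.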
# [4] = target: human CYP2D6, CYP2D6 (gene 1565) (UniProt P10635); test: NVS_ADME_hCYP2D6: NovaScreen (NVS) CYP450-related Enzyme Activity (ADME) Assay for human CYP2D6 (AID 2283107)
# Outline: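 Insect-cell recombinant enzyme + fluorogenic substrate, cell-free; 1 h incubation; fluorescence intensity readout. Acetonitrile = neg. ctrl/baseline. Single-point 10 uM, duplicate; follow-up concentration series.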
# [5] = system: rat CYP3A1, gene 25642; test: NVS_ADME_rCYP3A1: NovaScreen (NVS) CYP450-related Enzyme Activity (ADME) Assay for rat CYP3A1 (AID 2283126)
# Outline: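 Compounds went first at 10 uM duplicate, then to series with 20 uM maximum. Fluorescence from substrate turnover by the recombinant enzyme was measured 0.5 h post-dosing, inhibition scored against acetonitrile vehicle.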
# [6] = target: human Dual Specificity Protein Phosphatase 3 (DUSP3), DUSP3 (gene 1845) (UniProt P51452); test: NVS_ENZ_hDUSP3: NovaScreen (NVS) Enzymatic Assay for human Dual Specificity Protein Phosphatase 3 (DUSP3) (AID 2283152);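 further: phosphatase activity of recombinant human DUSP3 on a fluorogenic substrate without cells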
# Outline: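 Cell-free fluorescence-intensity enzyme activity assay with recombinant protein and substrate; loss of signal fitted relative to DMSO baseline. Primary screen in duplicate at 25 uM, actives then run in concentration series; measured 0 h after dosing.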
# [7] = target: chicken Estrogen Receptor (ESR1), ESR1 (gene 396099) (UniProt P06212); test: ATG_chERa_XSP1: Attagene TRANS-FACTORIAL Multi-Species (XSP1) HepG2 Assay for chicken Estrogen Receptor (ESR1) (AID 2283779)
# Outline: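 Read-out: fluorescent reporter mRNA fragments resolved by capillary electrophoresis after RT-PCR and HpaI digestion. Transfected HepG2 cells carried chimeric NR-Gal4 constructs, were dosed 24 h with 3 nM 6-alpha-fluorotestosterone added, and activity was fitted upward relative to DMSO.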
# [8] = system: turtle Estrogen Receptor (ESR1), gene 101933533; test: ATG_trERa_XSP1: Attagene TRANS-FACTORIAL Multi-Species (XSP1) HepG2 Assay for turtle Estrogen Receptor (ESR1) (AID 2283781)
# Outline: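 Transfect HepG2 with reporter units → dose chemical 24 h (medium has 3 nM 6-alpha-fluorotestosterone) → isolate RNA, RT-PCR → FAM primer extension, HpaI digest → capillary electrophoresis; gain of signal vs DMSO.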
# [9] = target: zebrafish Thyroid Hormone Receptor alpha (TRa), thraa (gene 30670) (UniProt Q98867); test: ATG_zfTRa_XSP1: Attagene TRANS-FACTORIAL Multi-Species (XSP1) HepG2 Assay for zebrafish Thyroid Hormone Receptor alpha (TRa) (AID 2283807)
# Outline: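 Reporter transcripts driven by a chimeric zebrafish TRa–Gal4 protein were measured by RT-PCR with fluorescent labelling and capillary electrophoresis. These came from transiently transfected HepG2 cells after 24 h chemical exposure, with 3 nM 6-alpha-fluorotestosterone added; baseline was DMSO.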
# [10] = system: zebrafish Estrogen Receptor (ER2b), gene 317733; test: ATG_zfER2b_XSP2: Attagene TRANS-FACTORIAL Multi-Species (XSP2) HepG2 Assay for zebrafish Estrogen Receptor (ER2b) (AID 2283823);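 further: fitted upward as reporter gain over DMSO so potency reflects activation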
# Outline: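 Cells used were HepG2, transiently transfected with chimeric nuclear receptor-Gal4 reporter units. After 24 h of chemical treatment, reporter transcripts were amplified by RT-PCR, labelled and sized by capillary electrophoresis, with induction analysed relative to DMSO.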
# [11] = ATG_M_32_XSP2: Attagene TRANS-FACTORIAL Multi-Species (XSP2) HepG2 Assay for M19 Transcription Factor (Internal Marker) (AID 2283826)
# Outline: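 Transfected HepG2 (multiplexed GAL4-UAS reporters), 24 h chemical exposure, 3 nM 6-alpha-fluorotestosterone + 1.5 nM norgestrel added. RNA → oligo(dT) RT → PCR → 6-FAM primer extension → HpaI cut → CE. Fitted upward vs DMSO.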
# [12] = target: zebrafish Thyroid Hormone Receptor alpha (TRa), thraa (gene 30670) (UniProt Q98867); test: ATG_zfTRa_XSP2: Attagene TRANS-FACTORIAL Multi-Species (XSP1) HepG2 Assay for zebrafish Thyroid Hormone Receptor alpha (TRa) (AID 2283832);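 further: actives raise zebrafish TRa-Gal4 reporter transcript above DMSO baseline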
# Outline: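 Chimeric zebrafish TRa-Gal4 activity read in transfected human HepG2 as GAL4-UAS reporter transcripts, 24 h post-dose, via RT-PCR with labeled primer extension and capillary electrophoresis. Medium also carries 3 nM 6-alpha-fluorotestosterone and 1.5 nM norgestrel; DMSO baseline.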
# [13] = target: human Thyroid hormone Receptor beta (TRb), THRB (gene 7068) (UniProt P10828); test: ATG_hTRb_XSP2: Attagene TRANS-FACTORIAL Multi-Species (XSP2) HepG2 Assay for human Thyroid hormone Receptor beta (TRb) (AID 2283840);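 further: actives raise reporter mRNA so potency reflects agonist-like gain of signal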
# Outline: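 Transient transfection of human HepG2 with multi-species NR-Gal4/GAL4-UAS reporter constructs; 24 h compound treatment; RNA isolation, reverse transcription, PCR and HpaI digest; capillary electrophoresis of labeled fragments; activity fitted upward versus DMSO.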
# [14] = system: DIO1 (gene 1733); test: CCTE_GLTED_hDIO1: CCTE's human Deiodinase 1 (DIO1) Inhibition Assay, Great Lakes Toxicology and Ecology Division (GLTED) Lab (AID 2283987);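 further: isolated human DIO1 enzyme in a cell-free setup rather than cells; enzyme activity read as free iodide liberated from substrate via Sandell-Kolthoff colorimetry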
# Outline: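 Inhibition of human deiodinase 1 is scored as reduced iodide liberation after a 3 h enzyme–chemical incubation, detected colorimetrically by the Sandell-Kolthoff reaction against DMSO controls.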
# [15] = system: DIO2 (gene 1734); test: CCTE_GLTED_hDIO2: CCTE's human Deiodinase 2 (DIO2) Inhibition Assay, Great Lakes Toxicology and Ecology Division (GLTED) Lab (AID 2284050)
# Outline: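 Iodide released by human deiodinase 2 over 3 h with test chemical, measured spectrophotometrically via Sandell-Kolthoff cerium/arsenic reaction. Run n=3; inhibition referenced to DMSO.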
# [16] = system: DIO3 (gene 1735); test: CCTE_GLTED_hDIO3: CCTE's human Deiodinase 3 (DIO3) Inhibition Assay, Great Lakes Toxicology and Ecology Division (GLTED) Lab (AID 2284055);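 further: potency is for inhibition seen as loss of released iodide signal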
# Outline: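 Inhibition is read as reduced iodide release, measured spectrophotometrically by the Sandell-Kolthoff cerium/arsenic reaction. Adenovirus-expressed human DIO3 enzyme is exposed to chemical for 3 h, n=3 plates. Iodinated chemicals, nitrite, iron or thiocyanate may interfere.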
# [17] = system: IYD (gene 389434); test: CCTE_GLTED_hIYD: CCTE's human Iodotyrosine Deiodinase (xIYD) Inhibition Assay, Great Lakes Toxicology and Ecology Division (GLTED) Lab (AID 2284317);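 further: cell-free human IYD enzyme made in baculovirus insect cells; iodide freed from monoiodotyrosine measured by cerium arsenite color change at 420 nm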
# Outline: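 In the IYD assay, iodide released from MIT by insect-cell-expressed human enzyme was quantified after 3 h via Sandell-Kolthoff rate at 420 nm, with plate-wise normalization to MNT and solvent controls.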
# [18] = target: chimpanzee Androgen Receptor (AR), AR (gene 747460) (UniProt O97775); test: NVS_NR_cAR: NovaScreen (NVS) Nuclear Receptor Binding Assay for chimpanzee Androgen Receptor (AR) (AID 2283346);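 further: radioligand displacement from AR measured by scintillation counting in a cell-free assay; a loss of bound radioligand signal versus DMSO counts as binding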
# Outline: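 Radioligand binding to chimpanzee AR expressed in Sf9/Sf21 cells, cell-free, measured 72 h after dosing by lysate-based scintillation counting. Loss of signal vs DMSO; initial duplicate screen at 25 uM, actives retested in concentration series.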
# [19] = target: Estrogen receptor (Homo sapiens) + Estrogen receptor beta (Homo sapiens) (UniProt P03372+Q92731); test: OT_ER_ERaERb_0480: Odyssey Thera (OT) 8-hour HEK293T Protein-Complementation Assay for Estrogen Receptor-alpha/-beta Heterodimer (AID 2283352)
# Outline: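 Compound added to HEK293T cells carrying split-reporter-tagged ER-alpha and ER-beta LBDs, incubated 8 hours, then imaged by laser scanning cytometer. Signal rise in nucleus, or nucleus and cytoplasm, over vehicle was fitted in the positive direction.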
# [20] = TAMU_PeakParms_SingleDonor1434_QT: Texas A&M University (TAMU) 1.5-hr Human Induced Pluripotent Stem Cell (iPSC)-derived Cardiomyocytes Calcium (Ca+2) Flux Assay for Cardiotoxicity: QT (decay-rise ratio) (AID 2284235)
# Outline: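 Decay/rise ratio of calcium-flux fluorescence scored after 90 min exposure (37C) of donor 1434 iPSC cardiomyocytes to 0.2–100 uM (0.5% DMSO). Beat-cessation and severe-notch points removed; POD is EC05, a 5% rise over DMSO.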
# human Dual Specificity Protein Phosphatase 3 (DUSP3), DUSP3 (gene 1845), sequence (P51452 whole entry, looked up): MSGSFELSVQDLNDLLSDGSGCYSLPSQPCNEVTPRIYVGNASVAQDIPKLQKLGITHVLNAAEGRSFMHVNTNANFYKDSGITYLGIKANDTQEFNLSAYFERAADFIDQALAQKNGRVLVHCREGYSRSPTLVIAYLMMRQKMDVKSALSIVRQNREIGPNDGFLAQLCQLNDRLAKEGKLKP
# chimpanzee Androgen Receptor (AR), AR (gene 747460), sequence (O97775 whole entry, looked up): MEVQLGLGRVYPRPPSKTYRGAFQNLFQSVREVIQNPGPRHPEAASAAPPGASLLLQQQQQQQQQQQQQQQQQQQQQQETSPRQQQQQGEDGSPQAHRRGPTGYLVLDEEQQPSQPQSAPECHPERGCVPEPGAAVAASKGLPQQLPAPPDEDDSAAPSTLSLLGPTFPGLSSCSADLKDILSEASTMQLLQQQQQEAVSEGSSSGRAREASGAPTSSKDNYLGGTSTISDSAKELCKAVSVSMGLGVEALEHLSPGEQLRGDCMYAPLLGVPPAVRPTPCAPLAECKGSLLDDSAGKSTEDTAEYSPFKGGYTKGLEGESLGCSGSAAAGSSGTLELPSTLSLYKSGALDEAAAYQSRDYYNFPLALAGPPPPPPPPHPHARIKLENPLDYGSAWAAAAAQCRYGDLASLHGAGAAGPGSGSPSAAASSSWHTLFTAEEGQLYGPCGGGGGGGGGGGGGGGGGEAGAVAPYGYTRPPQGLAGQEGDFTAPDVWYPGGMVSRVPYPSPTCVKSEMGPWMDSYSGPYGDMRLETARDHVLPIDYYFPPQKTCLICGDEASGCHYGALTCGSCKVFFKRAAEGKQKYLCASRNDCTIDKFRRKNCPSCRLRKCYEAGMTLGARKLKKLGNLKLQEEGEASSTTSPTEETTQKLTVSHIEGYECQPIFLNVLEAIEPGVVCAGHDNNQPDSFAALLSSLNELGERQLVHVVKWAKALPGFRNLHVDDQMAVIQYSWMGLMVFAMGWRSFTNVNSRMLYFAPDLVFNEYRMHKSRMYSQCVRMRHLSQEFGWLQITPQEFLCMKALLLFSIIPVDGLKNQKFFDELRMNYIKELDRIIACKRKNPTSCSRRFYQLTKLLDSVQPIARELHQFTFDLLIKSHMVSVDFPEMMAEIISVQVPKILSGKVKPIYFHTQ
# Estrogen receptor (Homo sapiens) + Estrogen receptor beta (Homo sapiens), sequence (P03372 whole entry, looked up): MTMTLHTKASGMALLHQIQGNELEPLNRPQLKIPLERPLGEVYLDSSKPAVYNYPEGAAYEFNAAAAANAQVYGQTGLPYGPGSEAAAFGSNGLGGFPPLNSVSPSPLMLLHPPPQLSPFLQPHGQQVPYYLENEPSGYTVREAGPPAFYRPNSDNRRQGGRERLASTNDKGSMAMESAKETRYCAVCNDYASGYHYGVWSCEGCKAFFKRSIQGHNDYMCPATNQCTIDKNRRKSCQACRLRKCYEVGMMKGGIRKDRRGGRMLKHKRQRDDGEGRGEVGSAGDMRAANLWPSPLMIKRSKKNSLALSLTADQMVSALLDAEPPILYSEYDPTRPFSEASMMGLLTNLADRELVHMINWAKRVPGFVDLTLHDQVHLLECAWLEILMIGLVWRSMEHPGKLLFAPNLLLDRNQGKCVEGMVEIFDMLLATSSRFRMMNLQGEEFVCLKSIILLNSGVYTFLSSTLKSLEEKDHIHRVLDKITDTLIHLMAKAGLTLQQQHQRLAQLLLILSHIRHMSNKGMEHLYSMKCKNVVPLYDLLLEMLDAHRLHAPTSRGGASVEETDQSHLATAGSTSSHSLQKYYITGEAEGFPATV
# Estrogen receptor (Homo sapiens) + Estrogen receptor beta (Homo sapiens), sequence (Q92731 whole entry, looked up): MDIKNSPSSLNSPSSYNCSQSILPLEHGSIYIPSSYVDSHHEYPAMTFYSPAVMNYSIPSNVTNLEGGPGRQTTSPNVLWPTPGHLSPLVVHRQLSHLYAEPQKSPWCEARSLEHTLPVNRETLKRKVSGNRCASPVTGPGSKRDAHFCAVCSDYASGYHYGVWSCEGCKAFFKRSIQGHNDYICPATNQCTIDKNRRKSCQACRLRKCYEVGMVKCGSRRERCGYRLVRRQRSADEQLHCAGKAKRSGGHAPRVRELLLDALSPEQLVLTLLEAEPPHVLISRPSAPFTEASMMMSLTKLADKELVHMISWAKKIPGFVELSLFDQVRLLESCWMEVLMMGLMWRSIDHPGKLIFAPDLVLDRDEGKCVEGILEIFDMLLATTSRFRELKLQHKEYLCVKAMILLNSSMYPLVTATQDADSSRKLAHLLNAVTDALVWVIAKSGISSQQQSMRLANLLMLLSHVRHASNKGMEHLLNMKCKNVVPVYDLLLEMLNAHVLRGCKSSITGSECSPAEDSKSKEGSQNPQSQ
# human Thyroid hormone Receptor beta (TRb), THRB (gene 7068), sequence (P10828 whole entry, looked up, the tested form may be a part): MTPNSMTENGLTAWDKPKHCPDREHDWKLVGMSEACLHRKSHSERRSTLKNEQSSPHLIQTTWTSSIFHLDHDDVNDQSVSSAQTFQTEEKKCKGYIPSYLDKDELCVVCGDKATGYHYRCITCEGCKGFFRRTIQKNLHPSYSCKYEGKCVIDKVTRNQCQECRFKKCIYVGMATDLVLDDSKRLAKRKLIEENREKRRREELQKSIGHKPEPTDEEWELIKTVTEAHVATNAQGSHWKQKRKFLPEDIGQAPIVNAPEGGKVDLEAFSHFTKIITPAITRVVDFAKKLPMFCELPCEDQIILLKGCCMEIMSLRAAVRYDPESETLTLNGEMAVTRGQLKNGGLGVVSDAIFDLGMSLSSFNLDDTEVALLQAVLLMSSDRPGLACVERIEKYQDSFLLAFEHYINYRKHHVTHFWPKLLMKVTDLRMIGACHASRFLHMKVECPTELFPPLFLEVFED
# chicken Estrogen Receptor (ESR1), ESR1 (gene 396099), sequence (P06212 whole entry, looked up, the tested form may be a part): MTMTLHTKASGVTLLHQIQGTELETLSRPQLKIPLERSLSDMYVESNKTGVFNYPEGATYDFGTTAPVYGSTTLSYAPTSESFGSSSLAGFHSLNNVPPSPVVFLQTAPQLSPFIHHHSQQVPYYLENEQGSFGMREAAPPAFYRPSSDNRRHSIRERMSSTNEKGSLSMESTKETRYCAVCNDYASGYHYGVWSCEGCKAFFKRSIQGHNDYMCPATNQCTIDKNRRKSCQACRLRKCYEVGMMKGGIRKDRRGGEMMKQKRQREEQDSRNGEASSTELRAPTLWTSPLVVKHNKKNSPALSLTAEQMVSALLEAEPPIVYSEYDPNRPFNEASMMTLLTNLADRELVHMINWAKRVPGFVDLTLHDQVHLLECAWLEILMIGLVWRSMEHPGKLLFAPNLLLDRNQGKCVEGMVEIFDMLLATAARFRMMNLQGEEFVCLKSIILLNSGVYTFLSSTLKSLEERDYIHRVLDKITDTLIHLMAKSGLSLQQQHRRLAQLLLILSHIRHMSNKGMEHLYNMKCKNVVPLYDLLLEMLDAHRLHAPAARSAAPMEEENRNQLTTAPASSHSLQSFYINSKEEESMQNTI
# zebrafish Thyroid Hormone Receptor alpha (TRa), thraa (gene 30670), sequence (Q98867 whole entry, looked up, the tested form may be a part): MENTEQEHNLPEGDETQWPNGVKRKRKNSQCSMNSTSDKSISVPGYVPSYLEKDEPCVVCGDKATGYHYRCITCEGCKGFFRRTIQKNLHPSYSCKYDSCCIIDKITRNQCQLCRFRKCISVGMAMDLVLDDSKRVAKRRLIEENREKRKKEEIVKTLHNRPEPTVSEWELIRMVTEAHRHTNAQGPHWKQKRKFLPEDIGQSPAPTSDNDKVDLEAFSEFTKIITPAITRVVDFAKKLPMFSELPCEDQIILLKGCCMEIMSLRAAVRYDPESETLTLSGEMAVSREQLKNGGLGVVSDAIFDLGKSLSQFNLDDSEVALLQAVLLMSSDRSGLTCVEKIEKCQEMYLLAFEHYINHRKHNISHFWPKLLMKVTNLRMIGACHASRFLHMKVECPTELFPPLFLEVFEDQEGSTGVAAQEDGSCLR
# Ratio of Nucleoli Translocation and Cytoplasm, AR (gene 367), sequence (P10275 whole entry, looked up): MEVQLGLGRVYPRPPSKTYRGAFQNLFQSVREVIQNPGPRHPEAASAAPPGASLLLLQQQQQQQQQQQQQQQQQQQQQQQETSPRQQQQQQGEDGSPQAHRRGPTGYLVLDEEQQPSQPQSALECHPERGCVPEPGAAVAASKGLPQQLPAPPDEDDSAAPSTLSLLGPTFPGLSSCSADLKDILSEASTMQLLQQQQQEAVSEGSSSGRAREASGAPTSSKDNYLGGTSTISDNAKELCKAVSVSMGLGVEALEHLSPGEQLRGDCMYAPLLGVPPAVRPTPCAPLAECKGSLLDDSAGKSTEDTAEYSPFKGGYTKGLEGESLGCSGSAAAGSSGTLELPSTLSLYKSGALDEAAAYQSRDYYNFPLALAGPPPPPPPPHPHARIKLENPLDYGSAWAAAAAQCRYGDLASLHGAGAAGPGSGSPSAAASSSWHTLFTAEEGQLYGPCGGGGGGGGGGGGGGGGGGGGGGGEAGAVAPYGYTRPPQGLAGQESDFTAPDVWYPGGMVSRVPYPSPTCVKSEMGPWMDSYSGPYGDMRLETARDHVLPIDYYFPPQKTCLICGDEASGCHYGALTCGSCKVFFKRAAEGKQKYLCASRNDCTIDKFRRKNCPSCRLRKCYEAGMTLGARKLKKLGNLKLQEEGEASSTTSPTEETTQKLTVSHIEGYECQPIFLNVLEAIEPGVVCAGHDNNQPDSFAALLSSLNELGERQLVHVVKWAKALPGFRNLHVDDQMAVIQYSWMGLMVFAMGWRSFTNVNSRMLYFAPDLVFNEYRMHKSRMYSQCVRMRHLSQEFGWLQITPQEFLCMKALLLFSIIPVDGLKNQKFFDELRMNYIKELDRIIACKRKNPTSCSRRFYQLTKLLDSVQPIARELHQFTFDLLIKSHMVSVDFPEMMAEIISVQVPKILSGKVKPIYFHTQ
# human Thromboxane A2 Receptor (TXA2), TBXA2R (gene 6915), sequence (P21731 whole entry, looked up): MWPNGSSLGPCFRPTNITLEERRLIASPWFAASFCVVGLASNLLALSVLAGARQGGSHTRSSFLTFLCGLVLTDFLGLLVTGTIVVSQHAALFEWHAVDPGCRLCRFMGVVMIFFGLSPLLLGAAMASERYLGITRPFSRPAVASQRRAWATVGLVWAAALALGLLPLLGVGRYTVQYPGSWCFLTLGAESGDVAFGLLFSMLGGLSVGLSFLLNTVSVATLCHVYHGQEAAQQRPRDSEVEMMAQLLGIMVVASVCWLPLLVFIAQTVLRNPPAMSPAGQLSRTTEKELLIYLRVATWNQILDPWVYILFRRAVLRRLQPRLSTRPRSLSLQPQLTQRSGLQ
compound,measurement,setting,value
CNC(=O)Oc1cc(C)c(SC)c(C)c1,AC50,[1],71.1 µM (active)
same,outcome,[1],inactive
O=c1[nH]c(Cl)c(Cl)cc1Cl,AC50,[2],0.631 µM (active)
N#Cc1cc(I)c(O)c(I)c1,outcome,[3],inactive
CC1(C)[C@H](C(=O)O[C@H](C#N)c2cccc(Oc3ccccc3)c2)[C@@H]1C=C(Br)Br,AC50,[4],2.27 µM (active)
same,outcome,[5],inactive
CCOC(=O)NC(=S)Nc1ccccc1NC(=S)NC(=O)OCC,AC50,[5],1.53 µM (active)
O=C1C(Cl)=C(Cl)C(=O)C(Cl)=C1Cl,AC50,[6],1.19 µM (active)
CC(C)(c1cc(Cl)c(O)c(Cl)c1)c1cc(Cl)c(O)c(Cl)c1,AC50,[7],24.3 µM (active)
same,AC50,[8],23.9 µM (active)
same,AC50,[9],17.9 µM (active)
same,AC50,[10],25.7 µM (active)
same,outcome,[11],inactive
same,outcome,[12],inactive
same,outcome,[13],inactive
same,AC50,[14],73.9 µM (active)
same,AC50,[15],94.3 µM (active)
same,AC50,[16],41.8 µM (active)
same,AC50,[17],100 µM (active)
CC[N+](=O)[O-],outcome,[18],inactive
c1ccc(P(c2ccccc2)c2ccccc2)cc1,AC50,[19],28.5 µM (active)
CC(C)CCCCCCCOP(=O)(Oc1ccccc1)Oc1ccccc1,outcome,[20],inactive
Cc1ccc(OP(=O)(Oc2ccc(C)cc2)Oc2ccc(C)cc2)cc1 (tested in a mixture with another compound),outcome,[20],inactive
CCC1CCC(=O)O1 (stereo not given),outcome,[17],inactive
C=CC(=O)OCC(CC)CCCC (stereo not given),AC50,[14],19.4 µM (active)
same,AC50,[15],23.8 µM (active)
same,AC50,[16],47 µM (active)
CC1OC(C)OC(C)O1 (stereo not given),outcome,[6],inactive
same,outcome,[2],inactive
Cc1cc(C)c(C2=C(OC(=O)CC(C)(C)C)C3(CCCC3)OC2=O)c(C)c1,outcome,[19],inactive
CC1CCCC1.[C-]#[O+].[C-]#[O+].[C-]#[O+].[Mn],AC50,[20],9.92 µM (active)
Nc1ccc(-c2ccc(N)c(N)c2)cc1N,AC50,[4],4.48 µM (active)
same,AC50,[6],8.44 µM (active)
CC(C)CCCCCCCOC(=O)c1ccccc1C(=O)OCCCCCCCC(C)C,outcome,[7],inactive
same,outcome,[8],inactive
same,outcome,[9],inactive
same,outcome,[10],inactive
same,outcome,[11],inactive
same,outcome,[12],inactive
same,outcome,[13],inactive
Nc1ccc(Cl)c(Cl)c1,AC50,[18],25 µM (active)
CC(=O)c1cc2c(cc1C)C(C)(C)C(C)CC2(C)C (stereo not given),outcome,[18],inactive
same,AC50,[7],59.7 µM (active)
same,outcome,[8],inactive
same,AC50,[9],145 µM (active)
same,AC50,[10],26.7 µM (active)
same,outcome,[11],inactive
same,outcome,[12],inactive
same,outcome,[13],inactive
c1ccc2c(c1)CCCC2,outcome,[19],inactive
CCCCCCCCCCCCCCCC[N+](C)(C)C,AC50,[14],13.5 µM (active)
same,AC50,[15],19.8 µM (active)
same,AC50,[16],1.56 µM (active)
same,AC50,[17],38.7 µM (active)
C[C@]12CC[C@H]3[C@@H](CC[C@@]45O[C@@H]4C(O)=C(C#N)C[C@]35C)[C@@H]1CC[C@@H]2O,outcome,[3],inactive
